Screening data (PubChem)
Compounds with a hit are over-represented: about 6.7% of the library has one in this group of screens.
C_diff_growth: C. difficile growth inhibition; Clostridium difficile clinical isolate growth, OD600, 24 h; hits give low values; growth activity, negative = inhibition, % at 16 µg/mL (by protocol); 86,000 compounds, 0.25% hits; AID 1259249;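 active means mean growth activity at or below -80% and every replicate also at or below -80%; inconclusive means mean at or below -80% but some replicate above -80%; inactive means mean growth activity above -80%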;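 further: 0% = DMSO wells and -100% = levofloxacin 16 µg/mL wells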
Pf_Dd2_inh: P. falciparum Dd2 growth inhibition | 94,000 compounds, 2.3% hits | activity change, % at 10 µM | SYBR Green, 72 h; hits give low values | AID 1159554; in the data active means activity change below about -80%; inconclusive means no clear call, values can overlap the other calls
T_cruzi_growth-1: inhibitors of T. cruzi proliferation; T. cruzi beta-gal in NIH3T3, GalScreen luminescence, 90 h; inhibition, % at 8.34 µM; 77,000 compounds, 5.9% hits;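 active means mean inhibition above about 93%, with at least 55% of replicates each passing it, limit read from the data, passing the limit was not always enough; inconclusive means only one of those two conditions holds; inactive means neither condition holds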
T_cruzi_growth-2: blocks T. cruzi growth in NIH3T3 host cells. inhibition, % at 8.35 µM. AID 651739. shares compounds with T_cruzi_growth-1. 5,600 compounds, 72% hits. T. cruzi beta-gal in NIH3T3, GalScreen luminescence, 90 h;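 active means mean replicate inhibition above about 95% and at least 55% of replicates individually reaching it, limit read from the data; inconclusive means only one of the two criteria is met; inactive means neither criterion is met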
T_cruzi_growth-3: Trypanosoma cruzi proliferation inhibition | shares compounds with T_cruzi_growth-1 | T. cruzi beta-gal in NIH3T3, GalScreen luminescence, 90 h | inhibition, % at 2.09 µM | 5,600 compounds, 21% hits | AID 651740;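 active means mean inhibition above about 95%, with at least 55% of replicates also reaching it, limit read from the data; inconclusive means meets just one of the two conditions; inactive means meets neither condition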;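 further: plate controls were neutral control median for no effect and positive control median for full effect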
NIH3T3_tox: NIH/3T3 (mouse) viability loss; cytotoxicity (signal decrease), % at 8.35 µM; 5,600 compounds, 14% hits; shares compounds with T_cruzi_growth-1; NIH/3T3 viability, CellTiter-Glo ATP luminescence, 90 h;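 active means mean signal decrease across replicates above about 35% based on untreated-well scatter, with enough replicates individually passing, limit read from the data; inconclusive means no rule stated though some were filed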;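 further: 0% = median of neutral control wells and 100% = median of positive control wells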
NIH3T3_tox_2: NIH/3T3 (mouse) viability loss; shares compounds with T_cruzi_growth-1; NIH/3T3 viability, CellTiter-Glo ATP luminescence, 90 h; inhibition, % at 24.9 µM; 5,600 compounds, 56% hits;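 active means mean loss of cell viability signal at or above a set limit, and enough replicates individually reaching it; inconclusive means meets only the mean limit or only the replicate share; inactive means meets neither condition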;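 further: 0% = median of neutral control wells and 100% = median of positive control wells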
* = called active by the depositor; ? = inconclusive; / = not tested or not shown.

SMILES C_diff_growth Pf_Dd2_inh T_cruzi_growth-1 T_cruzi_growth-2 T_cruzi_growth-3 NIH3T3_tox NIH3T3_tox_2
CCC(=O)Nc1ccc2c(c1)OC[C@@H](C)N(C(=O)CN(C)C)C[C@H](C)[C@@H](OC)CN(C)C2=O / 19.6 -15.3 / / / /
COc1ccc(-c2cnc3c(c2)C(=O)N([C@@H](C)CO)C[C@@H](C)[C@H](CN(C)C(=O)C2CCC2)O3)cc1 0.0 27.5 11.3 / / / /
C[C@H]1CN([C@@H](C)CO)C(=O)c2cccc(NC(=O)Nc3ccc(C(F)(F)F)cc3)c2O[C@@H]1CN(C)S(=O)(=O)c1cccs1 -5.4 -8.3 85.1 / / / /
O=C(C[C@@H]1CC[C@H]2[C@@H](COC[C@@H](O)CN2CCC(F)(F)F)O1)N1CCC(Cc2ccccc2)CC1 -0.1 -5.6 59.1 / / / /
C[C@H]1CCCCO[C@H](CN(C)Cc2ccncc2)[C@@H](C)CN([C@@H](C)CO)C(=O)c2cc(NS(=O)(=O)c3cccs3)ccc2O1 -1.6 6.1 11.0 / / / /
Cc1ccc(S(=O)(=O)Nc2ccc3c(c2)C(=O)N([C@@H](C)CO)C[C@H](C)[C@H](CN(C)S(=O)(=O)c2ccc(C)cc2)OCCCC[C@@H](C)O3)cc1 / -69.7 91.8 / / / /
CCCN(C)C[C@H]1Oc2ncc(-c3ccccc3F)cc2C(=O)N([C@@H](C)CO)C[C@@H]1C 7.9 -61.6 74.7 / / / /
C[C@H](CO)N1C[C@H](C)[C@H](CN(C)C(=O)Cc2cccnc2)Oc2ncc(-c3ccccc3)cc2C1=O / -19.8 -3.7 / / / /
COc1ccc(S(=O)(=O)Nc2cccc3c2O[C@@H](CN(C)C(=O)Nc2ccc4c(c2)OCO4)[C@@H](C)CN([C@@H](C)CO)C3=O)cc1 1.6 0.1 -1.7 / / / /
O=C(Nc1ccccc1F)N[C@H]1CC[C@H](CCNC(=O)C2CCC2)O[C@@H]1CO 3.1 7.1 / / / / /
CC(C)NC(=O)N[C@@H]1C=C[C@@H](CC(=O)NCCCN(C)C)O[C@H]1CO / 42.2 -2.8 / / / /
COCCNC(=O)C[C@H]1C[C@H]2c3cc(N(C)C)ccc3O[C@H]2[C@@H](CO)O1 0.5 8.0 / / / / /
C[C@@H]1CN([C@H](C)CO)C(=O)c2cc(NS(=O)(=O)c3ccc(Cl)cc3)ccc2O[C@@H]1CN(C)S(=O)(=O)c1ccc(F)cc1 3.0 23.3 33.3 / / / /
C[C@@H]1CCCCO[C@@H](CN(C)C(=O)Nc2ccccc2)[C@H](C)CN([C@H](C)CO)C(=O)c2cc(NS(=O)(=O)c3ccccc3)ccc2O1 / -56.7 / / / / /
Cc1noc(C)c1S(=O)(=O)Nc1ccc2c(c1)C(=O)N([C@H](C)CO)C[C@H](C)[C@@H](CN(C)S(=O)(=O)c1ccc(F)cc1)OCCCC[C@@H](C)O2 -7.1 -26.8 / / / / /
Cc1ccc(-c2ccc([C@H]3[C@@H](CO)N4CCCCN(C(=O)Nc5ccccc5)C[C@H]34)cc2)cc1 -0.2 -32.1 57.3 / / / /
Cc1noc(C)c1S(=O)(=O)Nc1ccc2c(c1)C(=O)N([C@@H](C)CO)C[C@H](C)[C@H](CN(C)Cc1ccc(C(F)(F)F)cc1)OCCCC[C@@H](C)O2 -4.8 -46.5 100.8* 104.2* 85.6 -4.2 3.2
CN1C(=O)c2cc(NC(=O)c3ccc(Cl)cc3)ccc2OC[C@H]2O[C@H](CC(=O)NCc3cccc(F)c3)CC[C@@H]21 12.0 -17.0 42.8 / / / /
CCCC#Cc1ccc([C@H]2[C@H](CO)N3CCCCN(CC4CCOCC4)C[C@@H]23)cc1 5.4 ? 128.7* 86.7 46.9 15.9 76.7*
C[C@H](CO)N1C[C@H](C)[C@@H](CN(C)C(=O)Nc2ccc(C(F)(F)F)cc2)OCCCC[C@H](C)Oc2ccc(NC(=O)Cc3ccccc3)cc2C1=O -1.7 -84.6* 127.7* 108.1* 110.3* 12.6 ?
O=C(C[C@@H]1CC[C@@H]2[C@H](COC[C@@H](O)CN2C(=O)Nc2cccc(Cl)c2)O1)N1CCCCC1 28.6 0.0 109.3* 38.8 21.1 -1.3 -20.9
COc1ccccc1CNC(=O)C[C@H]1C[C@@H]2c3cc(NC(=O)CC4CC4)ccc3O[C@@H]2[C@H](CO)O1 1.0 0.1 -19.6 / / / /
C[C@@H]1CCCCO[C@@H](CN(C)C(=O)C2CCCCC2)[C@@H](C)CN([C@H](C)CO)C(=O)c2cc(NC(=O)Nc3cccc4ccccc34)ccc2O1 4.3 -72.3 70.7 / / / /
OC[C@H]1Nc2ccc(C#Cc3ccc(F)cc3)cc2[C@H]2[C@@H]1CCN2Cc1nccs1 2.0 -22.4 103.5* 107.4* 101.6* 14.8 105.8*
CC(C)C[C@@H]1COCc2cn(nn2)CC[C@H](Cc2ccccc2)C(=O)N1 0.2 / / / / / /
SMILES C_diff_growth Pf_Dd2_inh T_cruzi_growth-1 T_cruzi_growth-2 T_cruzi_growth-3 NIH3T3_tox NIH3T3_tox_2
CCCN(C)C[C@@H]1Oc2cc(C#Cc3cccc(F)c3)ccc2S(=O)(=O)N([C@@H](C)CO)C[C@H]1C -4.8 / 116.0* 110.2* 9.6 4.3 103.7*
O=C(Nc1ccccc1)N1CCCCN2[C@H](C1)[C@H](c1ccc(C#Cc3ccccc3)cc1)[C@@H]2CO -2.6 -3.8 105.9* 104.2* 45.1 10.5 39.2*
CN(C)CCCNC(=O)C[C@@H]1CC[C@H]2[C@H](COc3ccc(NC(=O)c4ccc5c(c4)OCO5)cc3C(=O)N2C)O1 2.7 7.5 -43.2 / / / /
C[C@@H]1CN([C@H](C)CO)C(=O)c2cc(NC(=O)NC3CCCCC3)ccc2O[C@@H](C)CCCCO[C@@H]1CN(C)CC1CCCCC1 / -35.1 44.5 / / / /
C[C@H](O)C#Cc1ccc2c(c1)O[C@@H](CN(C)C(=O)c1ccncc1)[C@H](C)CN([C@H](C)CO)S2(=O)=O -11.7 -15.4 -26.5 / / / /
COc1ccc(S(=O)(=O)Nc2ccc3c(c2)CC(=O)N([C@@H](C)CO)C[C@H](C)[C@@H](CN(C)Cc2ccccc2)O3)cc1 -2.0 -10.2 78.7 / / / /
C[C@H](CO)N1C[C@H](C)[C@H](CN(C)CC2CCCCC2)OCCCC[C@H](C)Oc2ccc(NC(=O)Nc3ccc(F)cc3)cc2C1=O -9.5 -86.7* 115.5* 88.6 101.6* 117.7* 102.3*
COc1ccc(S(=O)(=O)N2CCCCN3[C@H](CO)[C@@H](c4ccc(C#CC5CC5)cc4)[C@H]3C2)cc1 34.7 -8.1 ? 106.8* 105.6* 25.4 105.7*
C[C@H]1CN([C@@H](C)CO)C(=O)c2cc(NC(=O)C3CCCCC3)ccc2O[C@@H]1CN(C)Cc1ccc(C(F)(F)F)cc1 -3.7 14.7 91.6* 92.0 38.4 -3.0 22.3
COc1ccc(NC(=O)Nc2ccc3c(c2)C(=O)N([C@@H](C)CO)C[C@@H](C)[C@@H](CN(C)C(=O)Nc2cccc4ccccc24)OCCCC[C@H](C)O3)cc1 -3.9 -78.6 32.3 / / / /
CN1[C@@H]2c3ccc(-c4ccccc4)c(=O)n3C[C@H]1[C@H](CO)[C@H]2C(=O)Nc1nccs1 -2.6 9.3 30.2 / / / /
